Some test systems named below: NCI-H23 lung; NCI-H226 lung; NCI-H322M lung; HOP-62 NSCLC; NCI-H460 lung; HOP-92 NSCLC; NCI-H522 lung; A549/ATCC NSCLC; 786-0 renal; DU-145 prostate; K-562 leukemia; MALME-3M melanoma; MDA-MB-231 breast; RXF 393 renal; SF-268 CNS; SF-295 CNS; SF-539 CNS; UACC-257 melanoma; M14 melanoma; COLO 205 colon.
Common to all, as to test: NCI-60 one-dose screen, 48 h (100 = growth as untreated, 0 = no growth, -100 = all killed)
What all share (conditions): 10 µM unless noted

About 83,000 compounds went through this panel and 20% of them were active in at least one assay; those are over-represented in the sample as a whole.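 Treatment: one concentration, 48 hours, 96-well format. Scoring: percent growth, with anything below 10 considered active.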 A number with no mark means an inactive call. Calls of active or inactive are those of the source.

As for `Cc1ccc(S(=O)(=O)n2cc(CNc3ccc(N4CCOCC4=O)cc3)c3ccccc32)cc1`, the growth in the experiment on NCI-H23 lung was 87.8%; in the experiment with NCI-H226 lung it was 92.4%; with NCI-H322M lung, 100%; in the experiment on HOP-62 NSCLC, 84.6%; in the experiment with NCI-H460 lung, 99.8%; in the experiment on HOP-92 NSCLC it was 38.6%. Further, the growth is -10.5% (active) in the experiment with NCI-H522 lung; 103% in the experiment on A549/ATCC NSCLC; 92.3% in the experiment on 786-0 renal; 67.6% in the experiment on DU-145 prostate; 82.4% in the experiment on K-562 leukemia; 62.9% in the experiment with MALME-3M melanoma. The growth in the experiment on MDA-MB-231 breast was 87.8%; in the experiment with RXF 393 renal, -8.02% (active); with SF-268 CNS, 89.4%; in the experiment on SF-295 CNS it was 88.7%; in the experiment with SF-539 CNS it was 96.8%; in the experiment with UACC-257 melanoma it was 86.6%. In addition, the growth with M14 melanoma was 93.3%.
Take `CC(C)(C)CC(C)(C)Nc1c(-c2ccncc2)nc2cnccn12`: the growth was 99.2% with NCI-H23 lung; 90.3% in the experiment with NCI-H226 lung; 103% with NCI-H322M lung; 104% in the experiment on HOP-62 NSCLC; 105% with NCI-H460 lung; 87.1% in the experiment on HOP-92 NSCLC. For the same molecule, the growth in the experiment with NCI-H522 lung was 87.1%; with A549/ATCC NSCLC, 96.4%; in the experiment with 786-0 renal, 96.6%; in the experiment on DU-145 prostate it was 106%; in the experiment with K-562 leukemia, 98.4%; in the experiment on MALME-3M melanoma, 110%. In addition, the growth in the experiment with MDA-MB-231 breast was 95%; with RXF 393 renal, 93.8%; in the experiment with SF-268 CNS, 98.6%; with SF-295 CNS, 101%; with SF-539 CNS, 93.8%; in the experiment with UACC-257 melanoma it was 103%. For the same molecule, the growth with M14 melanoma is 100%.
For the molecule `COc1cccc(-c2nn(-c3ccccc3)cc2-c2ccnc(NCCCNC(=O)c3cccc(C(F)(F)F)c3)c2)c1`, the growth is 27.3% in the experiment on NCI-H23 lung; 13.3% in the experiment with NCI-H226 lung; 75.3% in the experiment with NCI-H322M lung; 48.3% in the experiment on HOP-62 NSCLC; 23.4% in the experiment on NCI-H460 lung; 9.4% (active) with HOP-92 NSCLC. The growth with A549/ATCC NSCLC is 8.6% (active); in the experiment with 786-0 renal it was 29.8%; with COLO 205 colon, 9.99% (active); in the experiment with DU-145 prostate, 52.3%; in the experiment on K-562 leukemia it was 18%; in the experiment with MALME-3M melanoma, 9.81% (active). Further, the growth was 23.6% in the experiment on MDA-MB-231 breast; 36% with RXF 393 renal; 57.4% in the experiment on SF-268 CNS; 27.3% in the experiment with SF-295 CNS; 30.6% in the experiment on SF-539 CNS; 12.1% with UACC-257 melanoma. The growth in the experiment with M14 melanoma is 28.2%.
Consider `NC(=O)c1ccc[n+]([C@@H]2O[C@H](COP(=O)([O-])OP(=O)(O)OC[C@H]3O[C@@H](n4cnc5c(N)ncnc54)[C@H](O)[C@@H]3O)[C@@H](O)[C@H]2O)c1`, for which the growth in the experiment with NCI-H23 lung was 103%; with NCI-H226 lung it was 117%; in the experiment with NCI-H322M lung it was 113%; with HOP-62 NSCLC, 108%; with NCI-H460 lung, 104%; in the experiment on HOP-92 NSCLC, 111%. Moreover, the growth in the experiment with A549/ATCC NSCLC is 105%; in the experiment with 786-0 renal, 103%; in the experiment with COLO 205 colon, 113%; in the experiment with DU-145 prostate it was 105%; in the experiment on K-562 leukemia it was 109%; in the experiment with MALME-3M melanoma, 115%. Also, the growth with MDA-MB-231 breast is 98%; with RXF 393 renal, 125%; with SF-268 CNS it was 104%; in the experiment with SF-295 CNS, 108%; in the experiment on SF-539 CNS, 90.3%; with UACC-257 melanoma it was 108%. In the experiment with M14 melanoma, the growth is 104%.
Consider `CCc1ccccc1NC(=O)/C(C#N)=C/c1ccc(OC)cc1`, for which the growth in the experiment with NCI-H23 lung was 98.2%; in the experiment on NCI-H226 lung it was 97.5%; in the experiment on NCI-H322M lung, 87.8%; in the experiment with HOP-62 NSCLC, 96%; in the experiment on NCI-H460 lung it was 104%; in the experiment with HOP-92 NSCLC, 86.9%. Also, the growth in the experiment on A549/ATCC NSCLC is 94%; in the experiment with 786-0 renal, 107%; in the experiment on COLO 205 colon, 119%; in the experiment with DU-145 prostate it was 100%; in the experiment on K-562 leukemia it was 99.5%; with MALME-3M melanoma, 104%. The growth was 105% with MDA-MB-231 breast; 126% in the experiment on RXF 393 renal; 93.8% in the experiment with SF-268 CNS; 91.9% in the experiment with SF-295 CNS; 108% with SF-539 CNS; 108% in the experiment with UACC-257 melanoma. Besides, the growth with M14 melanoma was 99.1%.
As for `COC(=O)[C@]12CC[C@@H](C)[C@H](C)[C@@H]1C1=CC[C@@H]3[C@@]4(C)C(C=O)=C[C@@](C)(COC(=O)/C=C/c5ccccc5)[C@@H]4[C@H](O)C[C@@]3(C)[C@]1(C)CC2`, the growth in the experiment on NCI-H23 lung is 10.4%; with NCI-H226 lung, 10.1%; with NCI-H322M lung, 42%; in the experiment with HOP-62 NSCLC, -5.38% (active); with NCI-H460 lung, -19.1% (active); in the experiment on HOP-92 NSCLC it was -5.49% (active). Besides, the growth in the experiment on A549/ATCC NSCLC was 3.82% (active); with 786-0 renal it was -5.1% (active); in the experiment with COLO 205 colon it was -37% (active); with DU-145 prostate, -3.76% (active); with K-562 leukemia, 9.93% (active); in the experiment with MALME-3M melanoma it was -43.2% (active). Further, the growth in the experiment with MDA-MB-231 breast is 0.0701% (active); in the experiment on RXF 393 renal, -40.6% (active); with SF-268 CNS, 14.7%; with SF-295 CNS, 1.14% (active); with SF-539 CNS, -10.7% (active); in the experiment with UACC-257 melanoma, -43.2% (active). The growth in the experiment on M14 melanoma is -43% (active).
In the case of `CCN(CC)CCCCCCNc1cc(OC)c(Cl)c2cccnc12`, the growth in the experiment on NCI-H23 lung was 76.9%; in the experiment on NCI-H226 lung it was 78.7%; in the experiment on NCI-H322M lung, 92.7%; in the experiment on HOP-62 NSCLC, 69.1%; in the experiment with NCI-H460 lung, 83.9%; in the experiment on HOP-92 NSCLC, 58.8%. For the same molecule, the growth in the experiment with A549/ATCC NSCLC was 96.7%; in the experiment with 786-0 renal, 73.9%; in the experiment with COLO 205 colon it was 55.1%; in the experiment with DU-145 prostate, 95.4%; with K-562 leukemia, 59.6%; in the experiment with MALME-3M melanoma it was 88.4%. Also, the growth in the experiment with MDA-MB-231 breast was 66.8%; in the experiment on RXF 393 renal it was 84.6%; in the experiment on SF-268 CNS, 85.3%; in the experiment on SF-295 CNS it was 82.3%; in the experiment on SF-539 CNS, 81.9%; with UACC-257 melanoma it was -1.76% (active). Also, the growth with M14 melanoma is 27.2%.
Consider `N#CC1=C(c2ccc(Br)cc2)NC(SCC(=O)c2ccc(Br)cc2)NC1=O` (configuration not stated), for which the growth with NCI-H23 lung was 105%; in the experiment with NCI-H226 lung it was 97%; in the experiment on NCI-H322M lung, 104%; in the experiment on HOP-62 NSCLC, 98.6%; in the experiment on NCI-H460 lung, 107%; in the experiment with HOP-92 NSCLC, 102%. Further, the growth with A549/ATCC NSCLC is 93.8%; in the experiment with 786-0 renal it was 92.6%; in the experiment on COLO 205 colon, 116%; in the experiment on DU-145 prostate, 108%; in the experiment with K-562 leukemia it was 91.1%; with MALME-3M melanoma it was 105%. In addition, the growth in the experiment with MDA-MB-231 breast was 105%; with RXF 393 renal it was 108%; in the experiment on SF-268 CNS it was 98.9%; with SF-295 CNS it was 101%; with SF-539 CNS, 96.2%; with UACC-257 melanoma, 103%. In addition, in the experiment with M14 melanoma, the growth is 100%.

These data come from PubChem BioAssay (NCI).
